High-throughput results from PubChem.
NS1 inh – influenza NS1 inhibition | Potency, µM (doses to about 46.1 µM) | actives 0.4% (n = 270,000) | AID 2326; calls by dose curve; note: actives are rising curves; nearly all actives have a fitted effect of over 50% in size
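OD600 was taken as the measure of yeast growth restored by compound in an NS1-expressing S. cerevisiae strain. Cells had been washed out of glucose medium and diluted 1:100 into galactose -URA medium, pH 6.0.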
Pf growth 48h – P. falciparum growth inhibition at 48 hours (one generation); P. falciparum luciferase growth in erythrocytes, 48 h; Potency, µM (titrated, usually from 28.7 µM), most hits filed as inhibitors; actives 5.9% (n = 310,000)
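Luminescence readout; reporter = integrated firefly luciferase in P. falciparum. RBC culture at 2% hematocrit, 0.1% parasitemia final, 37 C/5% CO2; decreased signal taken as growth inhibition.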
Pf growth 96h – P. falciparum growth inhibition at 96 hour, primary screen for plastid delayed-death inhibitors; P. falciparum luciferase reporter growth, 96 h; Potency, µM (doses to about 28.7 µM), usual class: inhibitors; actives 6.9% (n = 320,000)
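Luminescence readout: decreased luciferase signal marks inhibited growth of reporter-expressing P. falciparum in infected red cells (2% hematocrit, 0.05% parasitemia final), exposed to compound two generations (96 h, 37 C, 5% CO2).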
Shiga inhibitor – blocks Shiga toxin action in Vero cells; Vero cells, Shiga toxin protein synthesis inhibition reporter; inhibition, % at 38.7 µM; actives 9.2% (n = 290,000); in the data active = inhibition mostly above about 28%, no sharp cut-off; inactive = mostly below about 43%
Cycloheximide cs – counter-screen for Shiga toxin inhibitors: cycloheximide protein synthesis inhibition; cell reporter, cycloheximide protein synthesis inhibition counterscreen; max response, %; actives 12% (n = 300,000); AID 2314; in the data active = max response mostly above about 13%, no sharp cut-off; inactive = mostly below about 14%; note: read at 38.3 µM for the half of the compounds with a filed dose
Sm TGR inh – blocks Schistosoma mansoni thioredoxin glutathione reductase; actives 3% (n = 360,000); Potency, µM (doses to about 114 µM), actives largely listed as inhibitors; purified TGR, DTNB reduction, TNB absorbance 405 nm; Q962Y6; note: nearly all actives have a fitted effect of over 60% in size
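Kinetic colorimetric format: TGR-catalysed, NADPH-driven DTNB reduction monitored via TNB absorbance. Enzyme dispensed at 20 nM; compound exposure 15 min at room temperature before reaction start.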
Large screens that a line does not name were inactive. This is a sample that favours compounds with a hit; in the whole collection about 21% have one here. Unless noted, calls come from the whole dose curve; as a rule, active = well fitted curve in the direction sought with a large enough effect; inconclusive = small, poorly fitted or top-dose-only effect, or another doubt; inactive = no such curve, though single readings can be large; an effect the other way counts as inactive or inconclusive.

CCCCOP(=O)(c1ccc(N(C)C)cc1)C(Nc1ccccc1)c1ccccc1 (stereo not drawn)	Pf growth 48h inconclusive, Pf growth 96h 15µM
Cc1cc(C(=O)NNC(=O)c2ccc(Cl)cc2)no1	none
Cc1nc([N+](=O)[O-])cn1Cc1cccc2ccccc12	Pf growth 48h 10µM
CC(=O)N1CCN(C(=O)c2cc(S(=O)(=O)N3CCCCC3)ccc2Cl)CC1	none (no result: NS1 inh, Shiga inhibitor, Cycloheximide cs)
CC(=O)[C@H]1CC[C@H]2[C@@H]3CCC4=CC(=O)CC[C@]4(C)[C@H]3CC[C@]12C	Pf growth 48h inconclusive, Pf growth 96h 10µM
CCOC(=O)c1ccccc1NC(=O)Cn1c(=O)n(Cc2nc(-c3ccccc3)no2)c(=O)c2ccccc21	none (no result: NS1 inh, Pf growth 48h, Pf growth 96h, Shiga inhibitor, Cycloheximide cs)
NC(=S)N/N=C/c1cccc(O)c1O	Pf growth 48h inconclusive (no result: Sm TGR inh)
Cc1ccc(N2C(=O)CS(=O)C(c3ccccc3)C2=O)cc1C (stereo not drawn)	Pf growth 48h inconclusive, Shiga inhibitor 65.3, Cycloheximide cs 28.0, Sm TGR inh 1.12µM
O=C(Nc1nc2ccccc2[nH]1)c1ccc(Br)o1	Shiga inhibitor 83, Cycloheximide cs 47
COc1ccccc1N1CCN(C(=O)c2c(C)cc(=O)oc2C)CC1	none (no result: Pf growth 96h)
O=C(Nc1cccnc1)OC1CCCC1	Cycloheximide cs 22 (no result: NS1 inh)
Cc1ccc(CN2CCN(CCC(C)C)C(CCO)C2)s1 (stereo not drawn)	Pf growth 96h inconclusive
COc1ccc(C2C(C(=O)c3cccs3)=C(O)C(=O)N2c2nnc(C)s2)cc1OC (stereo not drawn)	none
Cc1ccc(C)c(S(=O)(=O)c2cnc(SCC(=O)Nc3ccc(F)cc3F)[nH]c2=O)c1	none (no result: NS1 inh, Pf growth 48h, Pf growth 96h, Shiga inhibitor, Cycloheximide cs)
COC(=O)c1[nH]c2cc(OC)c(OC)cc2c1NC(=O)CN1C[C@H]2C[C@@H](C1)c1cccc(=O)n1C2	Pf growth 96h inconclusive (no result: NS1 inh, Shiga inhibitor, Cycloheximide cs)
CC1=[N+](C)c2ccc3ccccc3c2C1(C)C	Pf growth 48h inconclusive, Pf growth 96h 12µM
COC(=O)c1cc(NS(=O)(=O)c2ccc(N3CCOCC3)c(N)c2)cc(C(=O)OC)c1	NS1 inh inconclusive, Pf growth 48h inconclusive, Pf growth 96h 4.1µM
O=C(NCCc1nc2ccccc2[nH]1)c1ccc(Br)o1	none
O=C(NCc1ccc(CNC(=O)c2ccco2)cc1)c1ccco1	Pf growth 96h 12µM
COc1ccccc1C(=O)N1CCN(c2nc3cc(C)c(C)cc3cc2C#N)CC1	Pf growth 48h inconclusive, Pf growth 96h 10µM
C/C(CC(=O)NCCN1CCOCC1)=N\NC(=O)c1ccncc1	Pf growth 96h inconclusive
CCCCCOc1ccc(Cl)cc1CN1CCOCC1	Pf growth 96h inconclusive, Cycloheximide cs 24 (no result: Pf growth 48h)
Cc1ccc(C(NC(=O)N2CC(C)OC(C)C2)C(Cl)Cl)cc1F (stereo not drawn)	Pf growth 48h inconclusive
COc1cccc(-n2c(-c3ccc(Cl)cc3)cc3c2CC(C)(C)CC3=O)c1	none (no result: NS1 inh, Pf growth 48h, Pf growth 96h, Shiga inhibitor, Cycloheximide cs)
C=CCNC(=O)CC1Nc2c3ccccc3nc(=S)n2C1=O (stereo not drawn)	none (no result: NS1 inh)
COc1ccccc1NC(=O)CCC(=O)OCc1cccc([N+](=O)[O-])c1	none (no result: NS1 inh)
CCN(CC)C(=O)Oc1ccc2c(=O)c(-c3ccc(OC)cc3)c(C)oc2c1	none
CC(C)c1nnc(N2C(=O)C(O)=C(C(=O)c3cccs3)C2c2ccccc2)s1 (stereo not drawn)	Shiga inhibitor 55, Cycloheximide cs 21
CCOc1ccc(-c2cc(C(=O)N3CCN(c4ccc(C)cc4)C(C)C3)c3ccccc3n2)cc1 (stereo not drawn)	none (no result: NS1 inh, Pf growth 48h, Pf growth 96h, Shiga inhibitor, Cycloheximide cs)
O=C(Nc1nc(-c2ccc(Cl)s2)cs1)c1ccccc1	Pf growth 96h 9.3µM, Cycloheximide cs 42 (no result: Pf growth 48h)
COc1ccc(-c2coc3cc(OC(=O)N4CCOCC4)ccc3c2=O)cc1	Pf growth 96h inconclusive, Shiga inhibitor 31, Cycloheximide cs 26
CCOC(=O)C1CCCN(C(=O)c2cc(S(=O)(=O)N3CCCCC3)ccc2Cl)C1 (stereo not drawn)	Pf growth 48h inconclusive, Pf growth 96h 10µM (no result: NS1 inh, Shiga inhibitor, Cycloheximide cs)
CCN1CCN(c2ccc(N3CCN(S(=O)(=O)c4ccc(C)c([N+](=O)[O-])c4)CC3)nn2)CC1	Pf growth 48h 13µM, Pf growth 96h 0.93µM (no result: NS1 inh, Shiga inhibitor, Cycloheximide cs)
O=Cc1ccc(OC(=O)c2cccnc2)cc1	Pf growth 48h inconclusive
COc1ccc(C)cc1NC(=O)CN1CCN(S(=O)(=O)c2ccc(C(C)C)cc2)CC1	Pf growth 48h 13.1µM
CCOc1ccc(S(=O)(=O)NCCC(=O)NCc2cccnc2)cc1	none (no result: NS1 inh, Shiga inhibitor, Cycloheximide cs)
O=C(c1ccccc1NS(=O)(=O)c1ccc(Br)cc1)N1CCOCC1	none
COc1cc(OC)cc(-c2c(-c3cccs3)c3cc(-c4cnc(OC)nc4)ccc3n2C)c1	Pf growth 48h 1.9µM, Pf growth 96h 3.3µM (no result: NS1 inh, Shiga inhibitor, Cycloheximide cs)
CN(C)S(=O)(=O)n1cc(/C=C(\NC(=O)c2ccccc2F)C(=O)N2CCCC2)c2ccccc21	Pf growth 48h inconclusive
CCOc1ccc2nc3cc(N)ccc3c(N)c2c1	Pf growth 48h 0.76µM, Pf growth 96h 0.85µM (no result: NS1 inh, Shiga inhibitor, Cycloheximide cs, Sm TGR inh)
CCc1ccc2c(c1)[C@H]1OCC[C@H]1[C@@H](c1cccs1)N2	Shiga inhibitor 42, Cycloheximide cs 26
COc1ccc(C(C(=O)NC2CCCCC2)N(C(=O)Cc2c[nH]c3ccccc23)c2ccccc2C)cc1OC (stereo not drawn)	Pf growth 48h inconclusive, Pf growth 96h 13µM
CCOc1ccc(NC(=O)c2cc(=O)c3cc(CC)ccc3o2)cc1	none (no result: NS1 inh, Pf growth 48h, Pf growth 96h, Shiga inhibitor, Cycloheximide cs)
CCc1cc2c(=O)c(-c3nc4ccccc4[nH]3)coc2cc1OC(=O)N1CCOCC1	Cycloheximide cs 24
O=C(Nc1c(Cl)cc(Cl)cc1-c1nc2ccccc2s1)c1ccc(Br)o1	none (no result: Pf growth 96h)
COc1ccc(-n2cccc2C=O)cc1OC	none
Cc1ccccc1Nc1nc2ccccc2s1	Shiga inhibitor 135, Cycloheximide cs 66
C=CCOC(=O)c1ccc(N2CCN(c3ccccc3)CC2)nc1	Cycloheximide cs 20
Cc1ccc(-c2nc(CS(=O)CC(=O)N3CCN(c4ccccc4)CC3)c(C)o2)cc1 (stereo not drawn)	none
Cc1ccc(S(=O)(=O)N2CCCCC2)cc1C(=O)NCC1CCCO1 (stereo not drawn)	Pf growth 96h inconclusive
CCN1C(=O)c2cccc3c(S(=O)(=O)NCC4CCCO4)ccc1c23 (stereo not drawn)	none
CC(=O)N/C(=C/C(C)C)c1ccccc1	none (no result: NS1 inh, Shiga inhibitor, Cycloheximide cs)
COc1ccc2cnnc(SCC(=O)Nc3ccccc3)c2c1OC	none
Cc1cc(C)c(NC(=O)CS(=O)CC(=O)NCCN2CCCCCC2)c(C)c1 (stereo not drawn)	none
CC(=O)N1CCc2c(sc3c2c(=O)n(-c2ccccc2)c(=O)n3CC(=O)Nc2ccccc2C)C1	none (no result: NS1 inh, Pf growth 48h, Pf growth 96h, Shiga inhibitor, Cycloheximide cs)
COc1ccc(/C=C(/C#N)S(=O)(=O)c2ccc(C)cc2)cc1	none (no result: Pf growth 48h)
Cc1nn(-c2ccccc2)c(C)c1/C=C/C(=O)OCC(=O)N(C)C1CCS(=O)(=O)C1 (stereo not drawn)	none (no result: Sm TGR inh)
